Screening data as filed in PubChem.
Bfl-1 A1 inh: inhibitors of the anti-apoptotic protein A1, read as caspase activation; MEF A1-2A-BIM cells, Caspase-Glo 3/7 luminescence, 3 h; percent of clofoctol response, vehicle zero; caspase activation, % (no concentration beside the values); actives 0.066% (n = 330,000); AID 2462;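 active = over half of replicate activation scores above 10%, or exactly half above 10 with the replicate mean above 10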
CSC inhib: blocks cancer stem cells. inhibition, % at 7.5 µM. cancer stem cell-like cells viability, luminescence. actives 1.1% (n = 300,000). AID 2717; in the data active = inhibition above about 75%; tested in HMLE shEcad cells
Beta cell apopt: beta cell apoptosis inhibition; AID 435005; INS-1E cytokine-induced death, ATP luminescence, 48 h; percent of positive-control rescue, neutral wells zero; actives 0.8% (n = 300,000); protection from apoptosis, % (concentration not given with the values);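 active = Every replicate reaches about 75%, or at least half do and their mean reaches it too, limit read from the data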;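 note: 0% = cytokine-treated negative control wells and 100% = positive control rescue; higher means more ATP so stronger rescue from cytokine killing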
aSyn UTR inh: MLPCN primary screen, SNCA 5' untranslated region; alpha-synuclein 5'UTR reporter, inhibitor activity; inhibition, % (tested at 7.5 µM); actives 0.82% (n = 300,000); AID 1813; in the data active = inhibition above about 60%;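 note: H4 neuroglioblastoma cells stably carrying SNCA 5'UTR luciferase fusion; 0% = DMSO wells and 100% = positive control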
Mdm2-MdmX inh: human Mdm2/MdmX binding inhibition | O15151+Q00987 | SaOS-2 split-luciferase Mdm2/MdmX complementation, luminescence | inhibition, % at 8 µM | actives 3% (n = 330,000) | AID 485346;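 active = inhibition of at least 50% at 8 µM in the primary screen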
Mdm2 MdmX conf: human Mdm2/MdmX binding inhibition, confirmed. AID 489028. luminescent assay. inhibition, % at 8 µM. shares compounds with Mdm2-MdmX inh. actives 55% (n = 10,000); in the data active = inhibition above about 40%
Full FLuc ctr: inhibits full-length luciferase, flagging false Mdm2/MdmX hits | shares compounds with Mdm2-MdmX inh | SaOS-2 full-length luciferase counterscreen, luminescence | inhibition, % at 8 µM | actives 77% (n = 6,200) | AID 504607;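 active = mean inhibition at 8 µM reaching about 37%, which flags the compound as non-specific, limit read from the data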;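 note: p53-null SaOS-2 cells with luciferase driven by a doxycycline-inducible promoter; compound on cells about two nights before reading with doxycycline added after day one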
Numbers without * were called inactive. In the library only some 4.1% were active in any assay of this set; here they are far more common.

What do the screens show for `Cc1ccc(C(C)C)cc1OCC(=O)Nc1nnc(C2CC2)s1`?
Bfl-1 A1 inh: 1.0; Beta cell apopt: 8.2; Mdm2-MdmX inh: 88.0*; Mdm2 MdmX conf: 64.7*; Full FLuc ctr: 33.4

What do the screens show for `COC(=O)c1cc2sccc2n1Cc1nc(-c2ccc(OC)cc2)oc1C`?
Bfl-1 A1 inh: -0.1; CSC inhib: -1.8; Beta cell apopt: -0.1; aSyn UTR inh: 39.5; Mdm2-MdmX inh: 68.2*; Mdm2 MdmX conf: 28.4

How did O=C(O)CSc1ncnc2scc(-c3ccccc3)c12 do in these assays?
Bfl-1 A1 inh: -0.5; CSC inhib: 10.3; Beta cell apopt: -2.7; aSyn UTR inh: 1.6; Mdm2-MdmX inh: 4.5

How did CCc1ccc(-c2nc(NC(=O)c3ccc(OCC(=O)Nc4ccc(F)cc4)c(OC)c3)sc2C)cc1 do in these assays?
Bfl-1 A1 inh: 1.0; CSC inhib: -4.5; Beta cell apopt: -6.0; aSyn UTR inh: -3.0; Mdm2-MdmX inh: 2.3

How did Cc1cc(C)c2c(N)c(C(=O)Nc3ccc([N+](=O)[O-])cc3)sc2n1 do in these assays?
Bfl-1 A1 inh: -1.2; CSC inhib: -3.2; Beta cell apopt: 0.5; aSyn UTR inh: -144.1; Mdm2-MdmX inh: -27.9

Results for c1ccc(C2C3=C(CCCC3)Nc3ncnn32)cc1 (stereo not given) ?
Bfl-1 A1 inh: 0.4; CSC inhib: 0.9; Beta cell apopt: -2.0; aSyn UTR inh: 16.2; Mdm2-MdmX inh: 23.7

How did N#Cc1c(NC(=O)CSc2ncccn2)oc(-c2ccccc2)c1-c1ccccc1 do in these assays?
Bfl-1 A1 inh: 0.5; CSC inhib: -15.0; Beta cell apopt: 0.5; aSyn UTR inh: 25.9; Mdm2-MdmX inh: -8.2

What do the screens show for `C=C(C(=O)c1ccccc1)C(CC(=O)c1ccccc1)c1ccccc1` (stereo not given)?
Bfl-1 A1 inh: -0.2; CSC inhib: inconclusive; Beta cell apopt: -27.4; aSyn UTR inh: 37.3; Mdm2-MdmX inh: 100.8*; Mdm2 MdmX conf: 98.8*; Full FLuc ctr: 55.1*

What do the screens show for `O=C(CSc1nc(-c2cccs2)nc2ccccc12)NC1CCS(=O)(=O)C1` (stereo not given)?
Bfl-1 A1 inh: -0.6; CSC inhib: 0.4; Beta cell apopt: -2.7; Mdm2-MdmX inh: 61.2*; Mdm2 MdmX conf: 0.9

What do the screens show for `CS(=O)(=O)c1nc(S(=O)(=O)c2ccc(Cl)cc2)c(N2CCOCC2)s1`?
Bfl-1 A1 inh: 0.4; CSC inhib: -6.1; Beta cell apopt: -15.6; aSyn UTR inh: -74.9; Mdm2-MdmX inh: 57.3*; Mdm2 MdmX conf: 12.7

What do the screens show for `Cc1cccc(NC(=O)CSc2n[nH]c(-c3ccncc3)n2)c1C`?
Bfl-1 A1 inh: -0.4; CSC inhib: 0.6; Beta cell apopt: 1.1; aSyn UTR inh: -3.3; Mdm2-MdmX inh: 0.3

What do the screens show for `COc1cc(NC(=O)c2oc3ccccc3c2C)ccc1NC(=O)c1ccco1`?
Bfl-1 A1 inh: -0.2; Beta cell apopt: -0.4; aSyn UTR inh: -44.1; Mdm2-MdmX inh: 63.4*; Mdm2 MdmX conf: 32.1; Full FLuc ctr: 55.6*

What do the screens show for `COc1ccc(-c2sc3cc(OC)c(OC)cc3c2-c2ccc(O)cc2)cc1`?
Bfl-1 A1 inh: 0.2; CSC inhib: 136.7*; Beta cell apopt: 8.0; Mdm2-MdmX inh: 53.5*; Mdm2 MdmX conf: 32.5

What do the screens show for `CCOC(=O)C1CCN(C(=O)c2cc(S(=O)(=O)N3CCc4ccccc43)ccc2OC)CC1`?
Bfl-1 A1 inh: -0.2; CSC inhib: -13.3; Beta cell apopt: -8.0; aSyn UTR inh: 8.3; Mdm2-MdmX inh: 24.6

Results for Nc1nc(SCc2ccc(Cl)cc2Cl)nc2nc3c(cc12)CCCC3 ?
Bfl-1 A1 inh: 0.4; CSC inhib: 23.2; Beta cell apopt: 13.5; aSyn UTR inh: -9.4; Mdm2-MdmX inh: 57.4*; Mdm2 MdmX conf: 24.9

How did C#CC(=O)N(c1ccc(OC)cc1OC)C(C(=O)NC1CCCC1)c1cccs1 (stereo not given) do in these assays?
Bfl-1 A1 inh: 1.5; CSC inhib: -2.0; Beta cell apopt: 64.1; aSyn UTR inh: 92.0*; Mdm2-MdmX inh: 88.8*; Mdm2 MdmX conf: 100.2*; Full FLuc ctr: 51.2*

Results for COC(=O)[C@]1(CC(C)C)N[C@H](c2ccc(-c3ccc(Cl)c(Cl)c3)cc2)[C@@H]2C(=O)N(C)C(=O)[C@@H]21 ?
Bfl-1 A1 inh: -0.7; CSC inhib: 35.7; Beta cell apopt: 9.6; aSyn UTR inh: 32.8; Mdm2-MdmX inh: 57.2*; Mdm2 MdmX conf: 28.2

How did Cc1onc(-c2ccccc2)c1C(=O)Nc1ncc([N+](=O)[O-])s1 do in these assays?
Bfl-1 A1 inh: -0.7; CSC inhib: 47.6; Beta cell apopt: 65.7; aSyn UTR inh: -8.4; Mdm2-MdmX inh: 73.4*; Mdm2 MdmX conf: 37.6; Full FLuc ctr: 58.9*

How did CC(C)c1cc(CNC(=O)C2CCC(=O)N(CCc3ccc(Cl)cc3)C2)on1 (stereo not given) do in these assays?
Bfl-1 A1 inh: 1.4; CSC inhib: -7.8; Beta cell apopt: 4.3; aSyn UTR inh: 17.2; Mdm2-MdmX inh: -4.6

Results for O=C(NCCCN1CCOCC1)c1ccc(-n2nc(C(F)(F)F)cc2-c2cccs2)cc1 ?
Bfl-1 A1 inh: 0.1; CSC inhib: 6.5; Beta cell apopt: 6.0; aSyn UTR inh: 48.7; Mdm2-MdmX inh: 76.6*; Mdm2 MdmX conf: 25.4

How did COc1cc(/C=C(/C#N)c2nc3ccccc3[nH]2)ccc1OCC(=O)Nc1ccccc1C do in these assays?
Bfl-1 A1 inh: 7.2*; CSC inhib: 83.1*; Beta cell apopt: 3.1; Mdm2-MdmX inh: 100.3*; Mdm2 MdmX conf: 17.3

How did Cc1ccc(NC(=O)COC(=O)Cn2cnc3c2c(=O)n(C)c(=O)n3C)c(Cl)c1 do in these assays?
Bfl-1 A1 inh: 0.7; CSC inhib: -9.6; Beta cell apopt: 3.3; aSyn UTR inh: -14.9; Mdm2-MdmX inh: -3.4

What do the screens show for `COc1ccc(Nc2nc3[nH]c(=O)cc(O)c3s2)cc1`?
Bfl-1 A1 inh: -0.9; CSC inhib: 12.4; aSyn UTR inh: -19.1; Mdm2-MdmX inh: 29.3

How did CN1C2=C(C(=O)CC(C)(C)C2)C(c2cccs2)C2=C1CC(C)(C)CC2=O do in these assays?
Bfl-1 A1 inh: -0.8; CSC inhib: -2.6; Beta cell apopt: -2.4; aSyn UTR inh: 6.5; Mdm2-MdmX inh: -20.0

Results for CCOC(=O)c1c(NC(=S)N2CCOCC2)sc2c1CCN(C(=O)OCC)C2 ?
Bfl-1 A1 inh: 0.0; CSC inhib: 53.9; Beta cell apopt: 23.5; aSyn UTR inh: -53.0; Mdm2-MdmX inh: 51.3*; Mdm2 MdmX conf: -0.3

How did Cc1ccc(NC(=O)c2cc3c(=O)oc4ccc(C)cc4c3s2)nc1 do in these assays?
Bfl-1 A1 inh: -1.5; CSC inhib: 1.3; Beta cell apopt: 32.5; aSyn UTR inh: 0.1; Mdm2-MdmX inh: 75.2*; Mdm2 MdmX conf: 11.5
